From PubChem BioAssay
Shown are actives, neighbours in structure and some others; about 4.1% of the full set was active somewhere.
Mdm2-MdmX inh – inhibitors of human Mdm2-MdmX association, primary screen, cell-based, luminescence, split luciferase, SaOS-2, uHTS; inhibition, % at 8 µM; Protein Mdm4 (Homo sapiens) + E3 ubiquitin-protein ligase Mdm2 (Homo sapiens), …; SaOS-2 split-luciferase Mdm2/MdmX complementation; AID 485346, 2010; 330,000 tested, 3% active;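 active means inhibition of at least 50% at 8 µM in the primary screen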
Target sequence (O15151 whole entry, looked up): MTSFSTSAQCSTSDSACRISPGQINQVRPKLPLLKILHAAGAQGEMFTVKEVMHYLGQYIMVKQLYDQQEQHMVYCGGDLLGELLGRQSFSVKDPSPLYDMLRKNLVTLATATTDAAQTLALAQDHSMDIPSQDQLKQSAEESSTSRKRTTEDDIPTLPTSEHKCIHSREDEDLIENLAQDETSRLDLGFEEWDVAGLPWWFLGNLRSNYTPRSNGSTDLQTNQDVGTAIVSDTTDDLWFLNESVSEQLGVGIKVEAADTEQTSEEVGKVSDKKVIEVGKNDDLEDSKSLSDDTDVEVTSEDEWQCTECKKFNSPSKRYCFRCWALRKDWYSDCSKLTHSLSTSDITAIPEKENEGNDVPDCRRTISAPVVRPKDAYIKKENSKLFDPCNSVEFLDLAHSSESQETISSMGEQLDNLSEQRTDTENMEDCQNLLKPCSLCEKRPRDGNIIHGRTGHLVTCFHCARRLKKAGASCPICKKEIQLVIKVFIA
Target sequence (Q00987 whole entry, looked up): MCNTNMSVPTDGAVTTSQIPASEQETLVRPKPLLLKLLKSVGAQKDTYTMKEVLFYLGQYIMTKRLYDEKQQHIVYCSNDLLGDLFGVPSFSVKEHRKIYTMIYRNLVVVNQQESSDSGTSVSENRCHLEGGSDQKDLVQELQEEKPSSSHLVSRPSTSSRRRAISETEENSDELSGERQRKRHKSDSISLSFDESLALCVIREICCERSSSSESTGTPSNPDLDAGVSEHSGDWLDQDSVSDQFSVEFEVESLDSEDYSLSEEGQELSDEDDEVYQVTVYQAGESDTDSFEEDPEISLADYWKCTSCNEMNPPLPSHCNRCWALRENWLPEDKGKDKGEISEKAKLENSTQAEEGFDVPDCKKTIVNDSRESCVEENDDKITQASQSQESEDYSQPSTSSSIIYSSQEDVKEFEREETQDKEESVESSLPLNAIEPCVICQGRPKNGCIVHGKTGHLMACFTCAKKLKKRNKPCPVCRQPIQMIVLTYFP
697 NFkB inh – inhibitors of PMA/ionomycin-induced NF-kB reporter, 697 cells, primary screen, B-cell NF-kB inhibitor project, cell-based, luminescence, uHTS; 330,000 tested, 0.33% active; 697 B-cell NF-kB luciferase reporter, 16 h; inhibition, % at 4 µM; AID 435022, 2010; in the data active means inhibition above about 35%
KLF5 inh – KLF5 expression inhibitors, primary screen, DLD-1 cells, luminescence | DLD-1 KLF5 promoter-luciferase reporter | inhibition, % at 5 µM | 290,000 tested, 0.23% active | AID 1700, 2009;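 active means inhibition above a per-plate limit of that plate's mean compound inhibition plus 3 SD, cut at about 60% in these data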;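 further: 0% = DMSO wells and 100% = LY294002 at 200 µM; higher means less KLF5 promoter-driven luciferase light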
Gli-Sufu block – Gli-Sufu pathway antagonists, primary screen, luciferase luminescence, Sufu-KO-LIGHT cells, uHTS; Sufu-KO-LIGHT fibroblasts, Gli luciferase reporter luminescence; 340,000 tested, 0.74% active; inhibition, % at 5 µM;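 active means inhibition above about 55%, limit read from the data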;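 further: 0% = DMSO-treated cells and 100% = wells with medium but no cells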
aSyn UTR inh – MLPCN primary screen, SNCA 5' untranslated region. alpha-synuclein 5'UTR reporter, inhibitor activity. inhibition, % (tested at 7.5 µM). 300,000 tested, 0.82% active. AID 1813, 2009; in the data active means inhibition above about 60%;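 further: H4 neuroglioblastoma cells stably carrying SNCA 5'UTR luciferase fusion; 0% = DMSO wells and 100% = positive control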
Jurkat NFkB inh – inhibitors of induced NF-kB luciferase reporter, primary screen, TCR NF-kB activation inhibitor project, cell-based, luminescence, uHTS. Jurkat, PMA/ionomycin-induced NF-kB luciferase reporter. inhibition, % at 4 µM. 330,000 tested, 0.53% active. AID 435003, 2010; in the data active means inhibition above about 50%
Jurkat NFkB conf – PMA/ionomycin-induced NF-kB reporter inhibitors, Jurkat retest, confirmation, T-cell NF-kB inhibitor project, cell-based, luminescence, single concentration | shares compounds with Jurkat NFkB inh | Jurkat NF-kB luciferase, 16 h | inhibition, % at 4 µM | 2,700 tested, 27% active | AID 435020, 2010;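 active means inhibition reaching about 45% at 4 µM in either replicate, limit read from the data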;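 further: plate controls were PMA/ionomycin stimulated DMSO wells for no effect and unstimulated DMSO wells for full effect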
* hit, by the source's call.

`CN(CC(=O)Nc1ccc(F)c(F)c1F)C(=O)C1CCCC1` gave Mdm2-MdmX inh 39, 697 NFkB inh 8, Gli-Sufu block 5 and Jurkat NFkB inh -9.
`CCOc1ccc(NC(=O)CNC(=O)c2ccc(OC)cc2)cc1` gave Mdm2-MdmX inh 26, 697 NFkB inh 11, KLF5 inh 3, Gli-Sufu block -4, aSyn UTR inh 5 and Jurkat NFkB inh 7.
`CC1=C(C(N)=O)C(c2cccs2)NC(=S)N1` (stereo not given) gave Mdm2-MdmX inh -10, 697 NFkB inh 3, KLF5 inh 7, Gli-Sufu block -2, aSyn UTR inh 22 and Jurkat NFkB inh -2.
O=C(Nc1nc2ccccc2c(=O)s1)c1ccco1 was read as Mdm2-MdmX inh -4, 697 NFkB inh 31, KLF5 inh 1, Gli-Sufu block 3, aSyn UTR inh -2, Jurkat NFkB inh 64* and Jurkat NFkB conf 21.
Cc1cc(NC(=S)N(CCCN2CCN(C)CC2)Cc2ccco2)ccc1Cl was read as Mdm2-MdmX inh 1, 697 NFkB inh -5, KLF5 inh -16, Gli-Sufu block 11, aSyn UTR inh 13 and Jurkat NFkB inh -15.
Screening O=C(NCCc1ccccc1)C(=O)NCC1CCCN1S(=O)(=O)c1ccccc1 (stereo not given) returned Mdm2-MdmX inh 44, 697 NFkB inh -21, Gli-Sufu block -4, aSyn UTR inh -46, Jurkat NFkB inh 56* and Jurkat NFkB conf 7.
CCNC(COC(=O)c1ccc([N+](=O)[O-])cc1)C1CCCCC1 (stereo not given) was read as Gli-Sufu block -1.
Screening Cc1ccc(C(=O)NCCNC(=O)c2ccccn2)cc1 returned Mdm2-MdmX inh -4, 697 NFkB inh 0, KLF5 inh -7, Gli-Sufu block -9, aSyn UTR inh -14 and Jurkat NFkB inh 4.
`O=[N+]([O-])c1cnccc1Nc1cccc(F)c1` gave Mdm2-MdmX inh -4, 697 NFkB inh -14, KLF5 inh -14, Gli-Sufu block 8, aSyn UTR inh -32 and Jurkat NFkB inh 3.
For CCOC(=O)C1C(=O)NC(c2ccccc2)=NC1c1ccc(O)c(OC)c1 (stereo not given) the results were Mdm2-MdmX inh 6, 697 NFkB inh 22, KLF5 inh -9, Gli-Sufu block 5, aSyn UTR inh -9 and Jurkat NFkB inh 8.
Cc1ccc(S(=O)(=O)N2CCCCC2CCNC(=O)C(=O)NCc2ccccc2)cc1 (stereo not given) was read as Mdm2-MdmX inh 18, 697 NFkB inh -57, Gli-Sufu block 6, aSyn UTR inh -31, Jurkat NFkB inh 63* and Jurkat NFkB conf 19.
CC(C)CC(=O)NC(NC(=S)Nc1cccc2cccnc12)C(Cl)(Cl)Cl (stereo not given) was read as Mdm2-MdmX inh 20, 697 NFkB inh 6, KLF5 inh -9, Gli-Sufu block -2, aSyn UTR inh 13 and Jurkat NFkB inh -14.
For CC(=O)Nc1ccc(NC(=O)c2ccc(COc3ccccc3)cc2)cc1 the results were Mdm2-MdmX inh -10, 697 NFkB inh -22, KLF5 inh -14, Gli-Sufu block -3, aSyn UTR inh 12 and Jurkat NFkB inh -14.
For O=C(NC(=S)Nc1ccc(NC(=O)c2ccccc2)cc1)c1ccc(F)cc1 the results were Mdm2-MdmX inh 16, 697 NFkB inh -26, KLF5 inh -12, Gli-Sufu block -7, aSyn UTR inh -35 and Jurkat NFkB inh 9.
Screening Cc1noc(C)c1COc1ccc(C(=O)NNC(=O)c2ccccc2F)cc1 returned Mdm2-MdmX inh 29, 697 NFkB inh -50, Gli-Sufu block -15, Jurkat NFkB inh 56* and Jurkat NFkB conf 45.
CC(=O)C(Cc1ccccc1)NC(=O)CCl (stereo not given) was read as Mdm2-MdmX inh 39, 697 NFkB inh 19, KLF5 inh 7, Gli-Sufu block -1, aSyn UTR inh 9 and Jurkat NFkB inh 9.
